Records with an inconclusive call do not appear. Active and inactive are the calls of the source. Unless noted, calls follow the shape of the dose curve; as a rule, active = well fitted cell-killing curve with a large enough effect; inconclusive = small, poorly fitted or top-dose-only effect, or effect the other way; inactive = no such curve, though single readings can be large or run the other way.
Experiments:
[1] = Quantitative High-Throughput drug screen in 47 multiple myeloma cell lines against the NCATS MIPE library collection: VP6_DJ cell viability assay (AID 1919867); also: nearly all actives have a fitted effect of over 40% in size; also: potency is read from the fitted curve at half-maximal effect
Summary of the method: (§1)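 ATP-based luminescence (CellTiter-Glo, 5 min RT incubation) quantified surviving cells following two days' treatment with MIPE 4.0 agents at 37 °C, 5% CO2.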

[2] = Quantitative High-Throughput drug screen in 47 multiple myeloma cell lines against the NCATS MIPE library collection: UTMC2_PLB cell viability assay (AID 1919868); details: CellTiter-Glo ATP luminescence, 48 h; viability (% of DMSO control): at 45.8 µM (top of the series) unless noted; also: nearly all actives have a fitted effect of over 55% in size; also: potency is read from the fitted curve at half-maximal effect
Summary of the method: as §1

[3] = Quantitative High-Throughput drug screen in 47 multiple myeloma cell lines against the NCATS MIPE library collection: PE2_PLB cell viability assay (AID 1919869); also: nearly all actives have a fitted effect of over 35% in size; also: potency is read from the fitted curve at half-maximal effect
Summary of the method: as §1

[4] = Quantitative High-Throughput drug screen in 47 multiple myeloma cell lines against the NCATS MIPE library collection: PCM6_Riken cell viability assay (AID 1919870); also: nearly all actives have a fitted effect of over 30% in size; also: potency is read from the fitted curve at half-maximal effect
Summary of the method: as §1

[5] = Quantitative High-Throughput drug screen in 47 multiple myeloma cell lines against the NCATS MIPE library collection: RPMI8226_ATCC cell viability assay (AID 1919871); also: nearly all actives have a fitted effect of over 30% in size; also: potency is read from the fitted curve at half-maximal effect
Summary of the method: as §1

[6] = Quantitative High-Throughput drug screen in 47 multiple myeloma cell lines against the NCATS MIPE library collection: KMS11_JCRBsus cell viability assay (AID 1919873); also: nearly all actives have a fitted effect of over 50% in size; also: potency is read from the fitted curve at half-maximal effect
Summary of the method: as §1

[7] = Quantitative High-Throughput drug screen in 47 multiple myeloma cell lines against the NCATS MIPE library collection: KMS28BM_JCRB cell viability assay (AID 1919874); also: potency is read from the fitted curve at half-maximal effect; nearly all actives have a fitted effect of over 35% in size
Summary of the method: as §1

[8] = qHTS drug screen for cell cycle checkpoint inhibitors in PARPi-resistant BRCA-mutant ovarian cancer cell lines. (AID 1963452; calls by dose curve); details: PEO1/OlaR viability, CellTiter-Glo luminescence, 96 h, stronger effect = lower value
Summary of the method: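 PEO1, PEO4 and PEO1/OlaR ovarian cancer cells, 600 per well, exposed 96 h at 37C to a dilution series. Viability read by CellTiter-Glo luminescence, normalized to DMSO and empty wells; activity summarized as Z-AUC.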

[9] = Quantitative High-Throughput drug screen in 47 multiple myeloma cell lines against the NCATS MIPE library collection: OPM2_DSMZ cell viability assay (AID 1919872); also: nearly all actives have a fitted effect of over 30% in size; also: potency is read from the fitted curve at half-maximal effect
Summary of the method: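 CellTiter-Glo ATP luminescence gave viability after 48 h compound treatment at 37C of 500 multiple myeloma cells per well. Normalisation used DMSO-only wells as 100% and media-only wells as 0% viability; primary qHTS of approved and investigational drugs.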

[10] = qHTS for identification of novel therapeutic agents for treatment of microphthalmiaassociated transcription factor (MiT) renal cell carcinoma (RCC) (AID 1963991; calls by dose curve; also: potency is read from the fitted curve at half-maximal effect;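 as to z-score: curves scaled with 100% = DMSO viability and 0% = empty wells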); details: CellTiter-Glo, 48 h; for Potency: active = Z-AUC below -0.8 in all three lines; for z-score: stronger effect = lower value
Summary of the method: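 UOK109/UOK124/UOK145 (TFE3 fusions, three partners); 500 cells/well; MIPE v4.0, 1912 cpds, 11 conc.; 48 h, 37 C; CellTiter-Glo, 15 min RT; lum. Norm.: DMSO 100%, empty 0%.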

[11] = measured here: PEO1 parental Z-AUC
[12] = TFE3-RCC UOK109 viability, measured here: UOK109 Z-AUC
[13] = TFE3-RCC viability, measured here: UOK124 Z-AUC
[14] = TFE3-RCC viability, measured here: UOK145 Z-AUC

Structure (SMILES) | Potency [1] | Potency [2] | Potency [3] | Potency [4] | Potency [5] | Potency [6] | Potency [7] | Z-AUC [8] | Z-AUC [8, 11] | Z-AUC ([8]; measured here: PEO4 Z-AUC) | Potency [9] | Potency ([10]; TFE3-RCC UOK109 viability) | z-score [10, 12] | z-score [10, 13] | z-score [10, 14]
Cc1ccc(C(=O)Nc2ccc(CN3CCN(C)CC3)c(C(F)(F)F)c2)cc1C#Cc1cnc2cccnn12 | 1.32 µM (active) | 590 nM (active) | 935 nM (active) | 1.18 µM (active) | 11.8 µM (active) | 1480 nM (active) | 7.43 µM (active) | -2.19 (inactive) | -1.43 | -0.606 |  |  |  |  | 
O=C(Nc1ncc(-c2cc(C(F)F)nn2-c2c(Cl)cccc2Cl)s1)C1CC1 | 0.418 µM (active) | 526 nM (active) | 590 nM (active) | 0.662 µM (active) | 1.66 µM (active) |  | 0.296 µM (active) | -1.34 (inactive) | -1.49 | -1.31 | 1.05 µM (active) | 935 nM (active) | -1.06 | -1.43 | -1.27
O=C(C=Cc1cccnc1)NCCCCC1CCN(C(=O)c2ccccc2)CC1 | 0.0187 µM (active) | 1 nM (active) | 13.2 nM (active) | 0.0264 µM (active) | 0.0935 µM (active) | 14.8 nM (active) | 0.0833 µM (active) |  |  |  |  |  |  |  | 
Nc1nccc(Oc2ccc(NC(=O)c3c[nH]cc(-c4ccc(F)cc4)c3=O)cc2F)c1Cl | 16.6 µM (active) | 29600 nM (active) | 18700 nM (active) | 18.7 µM (active) | 20.9 µM (active) |  | 20.9 µM (active) |  |  |  |  |  |  |  | 
COc1cc2c(Oc3ccc(NC(=O)C4(C(=O)Nc5ccc(F)cc5)CC4)cc3F)ccnc2cc1OCCCN1CCOCC1 | 3.72 µM (active) | 3320 nM (active) | 8330 nM (active) | 10.5 µM (active) | 13.2 µM (active) |  | 3.32 µM (active) | -0.782 (inactive) | -0.246 | -0.374 | 4.18 µM (active) |  |  |  | 
COc1cc2c(Oc3ccc(-c4cnc(Nc5ccc(F)cc5)n(C)c4=O)cc3F)ccnc2cc1OCCCN1CCOCC1 | 2.64 µM (active) | 5260 nM (active) | 14800 nM (active) | 7.43 µM (active) | 5.9 µM (active) | 935 nM (active) | 4.18 µM (active) | -1.38 (inactive) | -0.565 | -0.285 |  |  |  |  | 
COc1cc(C(C)C)c2c(c1)S(=O)(=O)N(COc1cc(=O)n3cccc(OCCN4CCCCC4)c3n1)C2=O | 16.6 µM (active) | 26400 nM (active) | 18700 nM (active) | 18.7 µM (active) | inactive |  |  | 1.15 (inactive) | 1.06 | 0.892 | inactive |  |  |  | 
Cc1cc(Nc2nc(N[C@@H](C)c3ccc(F)cc3)c(C#N)cc2F)n[nH]1 | 4.69 µM (active) | 935 nM (active) | 935 nM (active) | 16.6 µM (active) | 11.8 µM (active) | 469 nM (active) |  | 0.0536 (inactive) | -0.395 | -0.871 |  |  |  |  | 
Cc1nc2cnc3ccc(C#Cc4cccnc4)cc3c2n1-c1ccc(C(C)(C)C#N)cc1 | 0.0743 µM (active) | 20.9 nM (active) | 13.2 nM (active) | 0.0662 µM (active) | 0.0833 µM (active) |  | 0.372 µM (active) | -0.114 (inactive) | -0.259 | -0.412 | 0.187 µM (active) | 118 nM (active) | -1.96 | -4.34 | -2.15
Cc1cc(Nc2cc(N3CCN(C)CC3)nc(Sc3ccc(NC(=O)C4CC4)cc3)n2)n[nH]1 | 18.7 µM (active) | 1 nM (active) | 14800 nM (active) | 23.5 µM (active) | 13.2 µM (active) |  | 6.62 µM (active) |  |  |  | 20.9 µM (active) |  |  |  | 
CC(C)C[C@H](NC(=O)CNC(=O)c1cc(Cl)ccc1Cl)B(O)O | 0.0372 µM (active) | 418 nM (active) | 41.8 nM (active) | 0.0662 µM (active) | 0.166 µM (active) | 52.6 nM (active) | 0.0662 µM (active) | -0.869 (inactive) | -1.48 | -1.83 |  | 372 nM (active) | -1.3 | -1.47 | -2.81
CCOc1ccccc1OCCNC(C)Cc1ccc(OC)c(S(N)(=O)=O)c1 (centres undefined) | inactive | inactive | inactive | inactive | inactive | inactive |  |  |  |  | inactive |  | -0.0547 | 0.341 | 2.03
C[C@@]12O[C@@H](C[C@]1(O)CO)n1c3ccccc3c3c4c(c5c6ccccc6n2c5c31)CNC4=O | 0.264 µM (active) | 118 nM (active) | 118 nM (active) | 0.526 µM (active) | 1.32 µM (active) |  | 0.833 µM (active) | -1.24 (inactive) | -0.538 | -0.928 | 1.48 µM (active) | 5260 nM (active) | -1.64 | -0.853 | -1.26
Cn1cncc1[C@@](N)(c1ccc(Cl)cc1)c1ccc2c(c1)c(-c1cccc(Cl)c1)cc(=O)n2C | 14.8 µM (active) | 833 nM (active) | 16600 nM (active) | 20.9 µM (active) | 5.26 µM (active) | 7430 nM (active) | 20.9 µM (active) | -0.153 (inactive) | 0.145 | -0.275 |  |  |  |  | 

— PubChem BioAssay (NCATS)
